A selection: hits, their analogues and other compounds. The true share with any hit is near 4.6%.
D1 agonist = activates the human D1 dopamine receptor; P21728; HEK293 T-REx D1 cells, calcium flux, agonist mode; 360,000 tested, 1% active; activation, % at 2 µM; AID 504660; further: 0% is about no effect
Target sequence (P21728 whole entry, looked up): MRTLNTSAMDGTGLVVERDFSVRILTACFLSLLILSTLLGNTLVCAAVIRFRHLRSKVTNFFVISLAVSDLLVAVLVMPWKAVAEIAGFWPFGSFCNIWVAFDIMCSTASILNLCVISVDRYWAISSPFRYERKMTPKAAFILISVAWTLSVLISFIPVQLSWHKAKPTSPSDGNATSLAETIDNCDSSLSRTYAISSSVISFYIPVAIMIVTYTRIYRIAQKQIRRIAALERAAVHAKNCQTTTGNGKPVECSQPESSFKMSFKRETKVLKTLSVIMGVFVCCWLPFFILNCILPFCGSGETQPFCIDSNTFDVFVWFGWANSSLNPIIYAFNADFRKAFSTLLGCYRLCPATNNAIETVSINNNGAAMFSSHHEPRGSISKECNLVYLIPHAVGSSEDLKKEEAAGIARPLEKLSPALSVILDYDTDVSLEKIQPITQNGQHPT
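Inducible HEK293 T-REx D1 cells, force-coupled to calcium signalling, were plated at 4000 cells/well with tetracycline and held overnight at 30 C. After no-wash calcium dye loading, compound-evoked calcium rise over 180 s flagged agonists.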
D1 antag = antagonists of human D1 dopamine receptor | P21728 | HEK293 TREx D1 cells, calcium flux, dopamine EC80; hits give low values | activity change, negative = inhibition, % at 10 µM | 360,000 tested, 3.2% active; in the data active means activity change below about -30%; further: on the % scale 0 is the no-effect control and ±100 the full control effect
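Kinetic fluorescence of a calcium dye serves as the read-out. D1-expressing Hek293 Trex cells, induced overnight at 30 C, are exposed to compound for 180 s before an EC80 dopamine addition, then read 180 s further.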
TRHR ag = TRH receptor (human) agonism; P34981; TRHR cells, calcium flux fluo-8, FDSS agonist mode; 360,000 tested, 0.18% active; activation, % at 2 µM; further: 0% is about no effect
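In this calcium-flux screen, cells bearing human TRHR are dye-loaded with fluo-8, baselined for 10 cycles, then exposed to library compounds; positive kinetic calcium responses during the agonist phase mark hits, with TRH as control.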
Epigenetic reg = regulators of epigenetic silencing causing reporter derepression in mouse cells | murine LDR cells, GFP reporter derepression, 30 h | Potency, µM (series often up to 53.9 µM), for inactives: at the top dose GFP activation, most hits filed as activators | 280,000 tested, 0.2% active; active means well fitted activation curve with a large enough effect; further: potency means the concentration at half of the fitted maximal effect; % of control where 0% means no effect; nearly all actives have a fitted effect of over 60% in size
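Readout is the number of GFP-expressing murine LDR cells, counted by cytometry following washing. Cells were treated with compound for 30 h at 37 C; the stably integrated CMV-GFP locus is normally silent.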
TRHR PAM = allosterically enhances the human TRH receptor. P34981. TRHR cells, fluo-8 calcium fluorescence, EC20 TRH enhancement. enhancement, % at 2 µM. 360,000 tested, 0.66% active; in the data active means enhancement above about 30%; further: 0% is about no effect
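Enhancer read-out: after compound pinning and an initial kinetic agonist-mode read, an EC20 of TRH (10 nM final) was injected and fluo-8 calcium signal (Ex 480/Em 530) followed at 1 s/cycle for 100 cycles in TRHR-expressing cells.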
D1 potentiator = potentiators of human D1 dopamine receptor | P21728 | HEK293 TREx D1 cells, calcium flux, dopamine EC20 potentiation | potentiation, % at 10 µM | 360,000 tested, 0.036% active | AID 504651; in the data active means potentiation above about 30%; further: 0% is about no effect
Numbers without * were called inactive; u = inconclusive; x = no result given; ! = a repeat was not active; [ ] = another dose, or the depositor's remark. Unless noted, no stated cut-off is given here; in the data, active means activation above about 30%; inactive means the rest.

SMILES	D1 agonist	D1 antag	TRHR ag	Epigenetic reg	TRHR PAM	D1 potentiator
Cc1cn2c(=O)cc(COc3ccccc3NC(=O)c3ccccc3C)nc2s1	-0.7	-13.6	-0.4	-2.3%	4.1	-0.7
COCC(=O)O[C@]1(CCN(C)CCCc2nc3ccccc3[nH]2)CCc2cc(F)ccc2[C@@H]1C(C)C	66.8*	-22.7	2.9	-0.1%	-3.6	-10.0
O=C(NCCc1ccccc1)c1ccc(Cl)c([N+](=O)[O-])c1	1.6	-36.4*	1.3	0.4%	-3.1	-2.5
CCCC(=O)NC(c1ccccc1OC)c1ccc2cccnc2c1O (centres undefined)	2.2	-0.1	0.7	7.08µM*	13.0	3.1
Cc1ccc(-n2nc3c(=O)n(CC(=O)NCc4ccco4)nc(C)c3c2C)cc1	1.6	-34.3*	-1.1	-3.4%	-0.5	-1.7
COc1ccc2oc(C(=O)NCCN3CCOCC3)c(C)c2c1OC	0.1	20.1	1.0	x	34.0*	-1.0
CN1CCN(NC(=O)Nc2cccc(Cl)c2Cl)CC1	0.6	-2.0	2.8	-0.4%	1.6	-4.4
CC(C)CC(=O)NC(NC(=S)Nc1sc2c(c1C#N)CCCC2)C(Cl)(Cl)Cl (centres undefined)	13.3	-31.7*	0.4	0.0%	-5.7	-7.1
COc1ccc(OCCSc2ncccn2)cc1	1.8	-5.7	-0.5	2.7%	30.5*	1.3
CN(C)CCNC(=O)c1ccc2nc(Cc3ccccc3)oc2c1	3.7	5.5	0.3	0.0%	0.6	-2.0
CC(C)Cc1nc2ccccc2[nH]1	0.9	-6.8	0.3	1.1%	-0.5	1.8
Cc1cccc(OC(=O)c2cc(-c3ccc4c(c3)OCCO4)on2)c1C	17.0	-16.8	2.0	0.0%	-2.7	-1.6
COC(=O)C1(C(C)=O)CC2=CC[C@@H]3C(=O)N(c4ccccc4)C(=O)[C@@H]3[C@@H]2Cc2ccccc2[C@@H]1C[N+](=O)[O-] (some centres undefined)	x	x	x	-1.1%	x	x
C=CCOc1ccc(/C(O)=C2/C(=O)C(=O)N(CCCn3ccnc3)C2c2cccs2)cc1 (centres undefined)	1.9	-52.1*	-0.3	0.0%	-1.6	-10.7
Cc1cccc(NC(=O)c2ccc3c(=O)n4c(nc3c2)CCCCC4)n1	2.6	-36.8*	-0.2	x	-3.5	-8.1
Cc1ccc(OCC(=O)O/N=C(\N)c2ccncc2)c(C)c1	6.9	-30.6*	-0.6	x	8.6	x
CCOC(=O)N1CCN(CCC(=O)c2ccc(OC)cc2)CC1	-1.8	-34.8*	0.3	4.2%	7.4	5.8
Cc1cc(/C=c2\sc3nc4ccccc4n3c2=O)c(C)n1-c1ccc(C(=O)O)cc1	1.9	-6.5	0.9	-0.2%	-2.5	-1.4
c1ccc(CCCCN2CCN=C2Nc2ccccc2)cc1	5.3	3.5	0.2	x	31.7*	1.4
COc1cc(OC)c(NC(=O)c2ccccc2F)cc1Cl	0.9	12.1	0.2	-1.5%	2.4	1.7
COc1ccc(/C=C2\N=C(C)N(c3ccc4ccccc4c3)C2=O)cc1OC	8.1	-43.4*	2.5	u	-8.6	-6.7
Cn1c(=O)n(C)c2cc(N3CCOCC3)c(NC(=O)c3ccccc3Br)cc21	-0.5	-43.0*	-1.3	1.3%	2.9	-2.2
CC(C)NC(=S)Nc1ccc2nc3n(c(=O)c2c1)CCCCC3	2.4	-79.3*	-0.3	2.0%	9.8	-3.6
COc1ccc(Br)cc1S(=O)(=O)NCCN1CCOCC1	1.4	2.1	1.1	2.1%	3.9	-5.2
N#CN1CCC(NS(=O)(=O)c2ccc(F)cc2)C1 (centres undefined)	-0.1	-6.5	1.3	x	0.3	2.4
SMILES	D1 agonist	D1 antag	TRHR ag	Epigenetic reg	TRHR PAM	D1 potentiator
COc1ccccc1CNCC(O)(c1ccc(F)cc1)c1ccc(F)cc1	2.2	-51.9*	1.1	x	-8.2	-10.3
COc1ccccc1Cn1c(-c2ccccc2OC)nc2ccccc21	-1.0	6.6	-0.5	2.6%	37.3*	0.7
O=C(Cn1c(=O)oc2cc(S(=O)(=O)N3CCCCC3)ccc21)NCc1ccc(F)cc1	40.6*	-37.2*	-0.5	0.0%	5.4	-4.2
CCn1c(NC2CCCCC2)nc2ccccc21	-0.3	-33.7*	-0.3	0.0%	1.7	-6.7
Cc1ccc(NC(=O)Cn2nc(C)c([N+](=O)[O-])c2C)cc1Cl	16.9	-0.1	0.8	2.8%	-0.4	-13.4
CO/N=C1/c2cc(OC)ccc2O[C@@H](c2cccc(OC)c2)[C@H]1O	x	x	x	1.1%[10.1 µM]	x	x
O=C(NCCO)c1ccc(-n2c(=O)c(=O)[nH]c3ccccc32)cc1	x	x	x	0.8%	x	x
Cc1nc2ccc(S(=O)(=O)N(C)CC(=O)Nc3ccc(Br)c(C)c3)cc2s1	8.7	-40.3*	-1.4	1.3%	3.1	1.1
O=C(CCn1c(=O)oc2ccccc21)Nc1ccc2c(c1)OCCO2	2.7	-38.2*	-0.6	-1.1%	0.7	-6.3
Cc1cc(C)nc(Nc2n[nH]c(C)n2)n1	1.0	1.4	0.3	5.9%	3.9	-6.1
COc1ccc(/C=N/NC(=O)c2cc(OC)c(OC)c(OC)c2)cc1CN1CCc2cc(OC)c(OC)cc2C1C (centres undefined)	2.5	-4.9	-0.5	2.5%	19.7	-2.4
CCOc1ccccc1NC(=O)CSc1nc2ccccc2c2nc(CCn3cncc3C)nn12	3.5	-10.1	-0.9	0.0%	1.1	-1.9
CCOC(=O)N1CCN(Cc2nc3cc(NC(=O)c4ccc(F)cc4)ccc3n2C(C)C)CC1	-1.3	2.6	-1.3	-2.4%	-3.1	-1.1
O=c1cc(O)c2c(=O)[nH]c(=O)n(-c3ccccc3)c2[nH]1	2.2	0.0	0.5	0.0%	33.0*	-5.7
Cc1cccc(-c2nc(CSc3nncn4c3cc3oc(C)cc34)c(C)o2)c1	1.5	-2.9	0.5	4.3%	-6.0	-4.2
COCCNc1nc(C)nc2c1nc(-c1ccccc1)n2C1CCN(Cc2ccccc2)C1 (centres undefined)	x	x	x	1.5%	x	x
CCOC(=O)c1ccc(Nc2sc(C(=O)c3cccc([N+](=O)[O-])c3)c(N)c2C#N)cc1	9.7	-31.8*	0.5	9.6%	2.3	1.4
Cc1ccc(CN2C(=O)CC(c3ccc(Cl)cc3)c3c(C)nn(-c4nc(C)cc(C)n4)c32)cc1 (centres undefined)	-3.2	-8.0	0.6	-0.8%	3.3	1.2
CC(/C=N/Nc1nc2ccccc2[nH]1)=C\c1ccccc1	0.2	-41.8*	-0.1	0.0%	-4.2	-6.8

Screening data (PubChem)
